Screening results as filed in PubChem BioAssay.
Sampled rows, rich in hits. Any-hit rate of the full collection: about 3.4%.
PKM2 act = increases activity of human pyruvate kinase M2; P14618; purified PKM2, Kinase-Glo ATP luminescence, activation; response scale: 0% is enzyme alone, no compound; Potency, µM (series often up to 57.5 µM), without a hit: at the top dose activation, most hits filed as activators; actives 0.34% (n = 260,000); AID 1631; further: on the % scale 0 is the no-effect control and ±100 the full control effect; nearly all actives have a fitted effect of over 55% in size
Target sequence (P14618 whole entry, looked up): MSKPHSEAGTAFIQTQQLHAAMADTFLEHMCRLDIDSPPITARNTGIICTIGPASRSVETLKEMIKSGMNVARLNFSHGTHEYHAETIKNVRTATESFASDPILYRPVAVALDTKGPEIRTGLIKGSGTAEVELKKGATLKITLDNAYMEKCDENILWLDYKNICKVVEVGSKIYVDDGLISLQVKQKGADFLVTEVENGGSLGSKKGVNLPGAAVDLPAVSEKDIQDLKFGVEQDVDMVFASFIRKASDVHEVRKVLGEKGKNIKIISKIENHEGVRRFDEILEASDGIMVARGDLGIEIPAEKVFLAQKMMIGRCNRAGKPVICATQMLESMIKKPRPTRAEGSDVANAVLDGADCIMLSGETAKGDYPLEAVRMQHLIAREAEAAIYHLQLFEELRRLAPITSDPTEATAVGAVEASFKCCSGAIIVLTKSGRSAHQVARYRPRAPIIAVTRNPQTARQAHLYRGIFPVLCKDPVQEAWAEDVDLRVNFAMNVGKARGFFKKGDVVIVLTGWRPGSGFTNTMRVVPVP
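ATP formation by purified human PK-M2, quantified via coupled luciferase luminescence after 1 h at room temperature with 0.1 mM ADP and 0.5 mM PEP final.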
Mito fusion yeast = blocks mitochondrial division or promotes mitochondrial fusion; S. cerevisiae fusion-defective mutant growth rescue, CellTiterGlo 48 h; Potency, µM (series often up to 46.1 µM), for inactives: at the highest dose growth rescue (activation), actives largely listed as activators; actives 0.23% (n = 320,000); AID 485298; further: % of control where 0% means no effect; nearly all actives have a fitted effect of over 45% in size
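Read-out: ATP-based luminescence (CellTiterGlo, 10 min ambient) reporting growth of fusion-defective ts yeast after 48 hours at 37C on glycerol/ethanol YPEG medium in the presence of compound.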
GLS inh = blocks human kidney-isoform glutaminase activity. O94925. GLS enzymatic activity, qHTS titration. Potency, µM (top dose mostly 45.5 µM), for inactives: at the top dose activity change, negative = inhibition, most hits filed as inhibitors. actives 0.21% (n = 410,000); further: on the % scale 0 is the no-effect control and ±100 the full control effect
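Compounds were pin-transferred onto hKGA, after which L-glutamine (1 mM solution) and a detection mix of glutamate oxidase, HRP and Amplex Red were added. Initial and 30 min RT fluorescence reads were collected.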
PLK1 PBD block = inhibitors of human PLK1 polo-box domain binding | P53350 | Plk1 PBD binding of FITC phosphopeptide, fluorescence polarization | Potency, µM, for inactives: max response, negative = inhibition, usual class: inhibitors | actives 2.8% (n = 360,000); further: series mostly up to about 57 µM; on the % scale 0 is the no-effect control and ±100 the full control effect; nearly all actives have a fitted effect of over 65% in size
KAT2A inh = inhibitors of human GCN5L2 histone acetyltransferase | GCN5L2 HAT assay, ThioGlo1 CoA-SH fluorescence | Q92830 | Potency, µM (series often up to 58.9 µM), for the others: at the highest dose activity change, negative = inhibition, usual class: inhibitors | actives 0.21% (n = 390,000) | AID 504327; further: on the % scale 0 is the no-effect control and ±100 the full control effect
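qHTS, 1536-well. 20nM enzyme, pH 7.5 HEPES/EDTA/Tween-20 buffer; 15 min compound preinc., RT. Start: 75uM H3(1-25), 70uM AcCoA, 50uM ThioGlo1. Read Ex340/Em540 at t=0 (autofluorescence flag) and t=20 min.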
VDR inh = vitamin D3 receptor (human) inhibition; P11473; VDR-SRC2-3 peptide fluorescence polarization, 2 h; Potency, µM, inactives show max response, negative = inhibition, actives largely listed as inhibitors; actives 0.93% (n = 400,000); AID 504847; further: on the % scale 0 is the no-effect control and ±100 the full control effect
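FP read-out; VDR + SRC2-3 coactivator peptide; 23 nl compound by pintool; 2 h RT incubation; reagents held at 4 deg C, protected from light.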
* marks the source's active call; other numbers are inactive results; ? = inconclusive; nt = no result given; ! = not active in a repeat; [ ] = another dose, or the depositor's remark. The call rests on the fitted dose curve; in most records, active means well fitted curve in the direction sought with a large enough effect; inconclusive means small, poorly fitted or top-dose-only effect, or another doubt; inactive means no such curve, though single readings can be large; an effect the other way counts as inactive or inconclusive. Potency means the concentration at half of the fitted maximal effect.

SMILES | PKM2 act | Mito fusion yeast | GLS inh | PLK1 PBD block | KAT2A inh | VDR inh
O=C(CCCCl)Nc1c2c(nn1-c1ccccc1)CSC2 | 3% | 5% | 6% | -10% | -3% | 0%
CCOC(=O)c1c(NC(=O)c2noc3c2CC(C(C)(C)C)CC3)sc2c1CCCC2 (stereo not drawn) | nt | nt | -14% | nt | ? | ?
CC(=O)Nc1ccc(S(=O)(=O)N(Cc2ccccc2)Cc2ccccc2)cc1 | nt | nt | 3% | nt | -9% | -13%
CCOC(=O)c1sc(=S)n(-c2ccc3c(c2)OCO3)c1N | 9% | 4% | -3% | 13µM* | ? | ?
Cc1ccc(N2C(=O)C3C(C2=O)C(C(=O)c2ccc(Cl)cc2)N2CCCC32)cc1 (stereo not drawn) | 1% | -2% | -5% | -25% | -14% | -3%
Cc1cccc(C)c1OCC1CNC(=O)O1 (stereo not drawn) | 18% | 2% | 47% | 27µM* | -17% | -13%
COc1cc2c(cc1OC)C(CC(=O)O)N(C(=O)Nc1cc(OC)c(OC)c(OC)c1)CC2 (stereo not drawn) | nt | nt | -2% | nt | -6% | 16%
Cc1c(NC(=O)Oc2ccccc2)sc(=S)n1C | -1% | -3% | 47% | 15µM* | -2% | -5%
Cc1cc(C)c(S(=O)(=O)NCC2CCC(C(=O)NCCCN3CCC(C)CC3)CC2)c(C)c1 (stereo not drawn) | nt | 9% | -2% | 24µM* | 2% | ?
O=Nc1ccc2oc(=O)ccc2c1 | nt | -54% | nt | nt | ? | 13µM*
CC(=O)/C=C1/C(=O)Nc2ccccc21 | 28% | -1% | ? | 21µM* | -29% | 45µM*
CC(=O)N1CCN(c2ccc(NCc3ccc(Br)o3)cc2)CC1 | nt | 0% | 25% | nt | -3% | ?
Cc1cccc(OCC(=O)NNC(=O)CCCCC(=O)NNC(=O)COc2cccc(C)c2)c1 | nt | 0% | 9% | -7% | -3% | 11%
CCN(Cc1ccccc1)C(=O)CCS(=O)(=O)c1ccc2c(c1)NC(=O)CO2 | -5%[0.46 µM] | -6% | 4% | 21µM* | -5% | -19%
CCCNC(=S)N1CCC(NC(=O)C2CCCCC2)CC1 | 0% | 0% | 2% | 24µM* | -11% | ?
Cc1cc2c(=Cc3ccc(N(C)C)cc3)c3ccccc3n2[n+]1C | nt | nt | -10% | 13% | nt | -6%
O=c1[nH]c(CN2CCN(c3ccccc3O)CC2)nc2scc(-c3ccccc3Cl)c12 | 20% | -16% | 0% | 7% | -4% | -10%
NS(=O)(=O)c1ccc(NC(=S)NCc2cccs2)cc1 | 7% | -2% | 5% | 24µM* | -6% | -5%
Cc1ccc(S(=O)(=O)/N=C(/Sc2ccccc2C(=O)O)c2ccccc2)cc1 | nt | 1% | -7% | 19µM* | 1% | 3%
CCCCCNC(=O)Cc1ccc(S(=O)(=O)N2CCOCC2)s1 | nt | 2% | 1% | 4% | 2% | -7%
C=C(C)C(=O)N1CC2(CC(c3cccc(NC(=O)/C=C\C=C/C)c3)=NO2)C[C@H]1C(N)=O (stereo partly drawn) | ? | 11% | 3% | 24µM* | 0% | 89µM*
CCC(C)(C)C1CCC2(CC1)NC(=O)N(CC(=O)N1CCN(C(=O)c3ccco3)CC1)C2=O (stereo not drawn) | nt | -5% | 1% | -5% | 3% | -2%
CCc1cc(=O)n2c([nH]c3ccccc32)c1C#N | -10% | 10% | 28% | -1% | -2% | 4%
CC(=O)Nc1ccc(NC(=O)c2ccc(COc3ccccc3)cc2)cc1 | -5% | -2% | 9% | -15% | -6% | -24%
O=C(NC(=S)N1CCOCC1)c1cc2ccccc2o1 | -17% | -15% | 0% | -6% | 9% | 15%
SMILES | PKM2 act | Mito fusion yeast | GLS inh | PLK1 PBD block | KAT2A inh | VDR inh
NC(=O)c1ccc(N2CCCCCC2)c([N+](=O)[O-])c1 | ? | 11% | 3% | 6% | -9% | 1%
CC[C@H](C)[C@H](NC(=O)[C@H](Cc1ccc(O)cc1)NC(=O)CNC(=O)[C@@H]1CCCN1C(=O)[C@H](CC(=O)O)NC(=O)[C@@H](N)CS)C(=O)NCC(=O)N[C@@H](CO)C(=O)N[C@@H](CCCN=C(N)N)C(N)=O | nt | nt | nt | nt | 46% | -1%
COc1cccc(NC(=O)CCC2CCN(C(=O)c3scnc3C)CC2)c1 | 0% | 0% | 0% | -11% | -10% | -7%
COc1cc2c(=O)n(Cc3ccccc3Cl)c(=O)n(CC(=O)Nc3ccc(C)c(C)c3)c2cc1OC | nt | nt | 2% | nt | -5% | -16%
COC(=O)c1ccccc1-c1ccc(C(c2c(C)[nH][nH]c2=O)c2c(C)[nH][nH]c2=O)o1 | 11% | -2% | 13% | ? | -2% | ?
Cc1ccc(S(=O)(=O)N(CC(=O)N/N=C/c2ccccc2C(=O)O)c2cc(Cl)cc(Cl)c2)cc1 | 0% | -7% | ? | 42µM* | -21% | -20%
S=C1NC2(CCCCC2)NN1c1ccccc1 | 6% | -9% | 5% | -2% | 18µM* | -5%
CCc1ccc(N2CC(C(=O)OCc3nc4ccsc4c(=O)[nH]3)CC2=O)cc1 (stereo not drawn) | nt | 3% | 18µM* | -29% | -16% | 25%
COCC(=O)N1CCc2nc(-c3ccc(OC)cc3C)c3c(c2C1)CO[C@@H](c1ccccc1)C3 | -8%[11.5 µM] | nt | nt | nt | nt | nt
O=C1CCCC2=C1Sc1ccccc1N2 | 0% | 3% | 13µM* | -21% | 0% | 6%
CCC(/C=C1\Sc2ccc(OC)cc2N1CCO)=C\c1sc2ccc(OC)cc2[n+]1CCO | -55% | -12% | 16% | ? | ? | 79µM*
CC(/C=C1\SC(=S)N(C(C(=O)O)C(C)C)C1=O)=C\c1ccccc1 (stereo not drawn) | 0% | 5% | 0% | 24µM* | -24% | ?
O=[N+]([O-])c1cccc(NNS(=O)(=O)c2ccccc2F)c1 | nt | -17% | -15% | 21µM* | -17% | ?
O=C1N/C(=N/N=C/c2ccco2)SC1Cc1ccccc1 (stereo not drawn) | -2% | 0% | -4% | -2% | -3% | -19%
Nc1c(C(=O)CSc2n[nH]c(-c3ccccc3)n2)c(=O)[nH]c(=O)n1C1CC1 | nt | -4% | 1% | -6% | 0% | ?
CCOC(=O)N[C@H](Cc1c[nH]c2ccccc12)C(=O)Nc1cccc(Cl)c1 | nt | nt | -3% | nt | 2% | -8%
CCC(=O)N(C)C[C@H]1Oc2ncc(C#Cc3ccncc3)cc2C(=O)N([C@@H](C)CO)C[C@@H]1C | nt | nt | 3% | -13% | nt | nt
O=C(C1CCCO1)N1CCN(Cc2c(O)ccc3ccccc23)CC1 (stereo not drawn) | 8% | 3% | 31% | 12µM* | -5% | 50µM*
CN1CCN(c2nc3ccccn3c(=O)c2C=C(C#N)C#N)CC1 | nt | 2% | 0% | -4% | -16% | -18%
CCc1ccc(NC(=O)CSc2ccc(-c3ccco3)nn2)cc1 | 18% | -2% | ? | 19µM* | -5% | 79µM*
COc1cc2ccc(=O)oc2cc1O | nt | -2% | 25% | 5% | 32µM*! | 6%
CC(=O)c1cccc([N+](=O)[O-])c1 | nt | -10% | -2% | -8% | -2% | -8%
